Assay results from PubChem BioAssay AID493214 (National Center for Advancing Translational Sciences (NCATS), 2011).
Calls of active or inactive are those of the source. Calls come from the whole dose curve; as a rule, active = well fitted inhibition curve with a large enough effect; inactive = no such curve, though single readings can be large or run the other way.

target: 4'-phosphopantetheinyl transferase ffp (Bacillus subtilis) (UniProt Q9F4F7); experiment: Inhibitos of Bacillus subtilis Sfp phosphopantetheinyl transferase (PPTase): Dry Powder Followup; details: purified Sfp PPTase enzyme assay, dry powder retest
Excerpt: The covalent attachment of a phosphopantetheinyl (4'-PP) arm to a variety of synthases and other proteins is a key posttranslational protein modification. The 4'-PP is installed on the proteins post-translationally from coenzyme A (CoA) on a conserved serine residue by action of phosphopantetheinyl transferase (PPTase) enzymes. Phosphopantetheinylation is essential for synthase activity, and removal of the PPTase gene precludes natural product synthesis in microorganisms, or in the case of fatty acid biosynthesis, renders the organism unviable. PPTase enzymes belong to a distinct structural superfamily. Within bacteria, these enzymes are grouped into two classes based upon primary structure, the AcpS-Type and Sfp-Type PPTases.
Sfp-type PPTases, corresponding to an activator of surfactin production in Bacillus subtilis, are responsible for modifying type I polyketide and nonribosomal peptide synthases of prokaryotes. Sfp-type PPTases are responsible for the activation of a variety of pathogen-associated virulence factors. Among these compounds are toxins such as mycolactone from Mycobacterium ulcerans, siderophores such as vibriobactin from Vibrio cholerae or mycobactin from Mycobacterium tuberculosis, as well as the mycolic acids which form the waxy cell wall of Mycobacteria. The biosyntheses of these natural products are considered attractive targets for drug design.
In search of small molecule Sfp-PPTase inhibitors, a fluorescence quenching assay was developed for detection of Bacillus subtilis Sfp-PPTase enzymatic activity in a miniaturized high-throughput format. The consensus ybbr acceptor peptide DALEFIASKLA was N-terminally labeled with Black Hole Quencher-2 (BHQ-2) and used in combination with rhodamine-labeled coenzyme A as a co-substrate.
Inhibition of Sfp-PPTase was detected by recording the fluorescence intensity change over a 30-minute reaction period at a 525 nm excitation and 598 nm emission. Reagents were supplied by Michael Burkart and Timothy Foley, University of California at San Diego.
This assay is a followup of dry powder purchasing, QC'ing of samples and retesting in the primary screening protocol.
Assay Buffer: 50 mM Hepes-Na pH 7.6, 10 mM MgCl2, 0.01% Nonidet P-40, and 0.01% BSA.
3 uL of Sfp-PPTase enzyme (final concentration 15 nM) and 1 uL of substrate mixture (final concentration for rhodamine-CoA and BHQ-2-YbbR 5 uM and 12.5 uM, respectively) dispensed in columns 1, 2, 5 - 48. Columns 1 and 2 used to generate neutral control (uninhibited reaction)
Three uL of reagents, consisting of buffer (in columns 3 and 4 as negative control) and Sfp-PPTase (in columns 1, 2, 5 - 48) were dispensed into 1,536-well Greiner black solid bottom plate. Compounds (23 nL) were transferred via Kalypsys pintool equipped with 1,536-pin array. The plate was incubated for 15 min at room temperature, followed by the addition of 1 uL substrate to start the reaction. The plate was then centrifuged at 1000 rpm for 15 seconds, and the fluorescence intensity recorded on a ViewLux High-throughput CCD imager (Perkin-Elmer) using standard BODIPY optics (525 nm excitation and 598 nm emission). The plate was then incubated for 30 minutes, and a second read on the ViewLux was performed. The fluorescence intensity difference over the 30-minute period was used to calculate the respective reaction rate for each well.

Sequence of 4'-phosphopantetheinyl transferase ffp (Bacillus subtilis) (Q9F4F7 whole entry, looked up): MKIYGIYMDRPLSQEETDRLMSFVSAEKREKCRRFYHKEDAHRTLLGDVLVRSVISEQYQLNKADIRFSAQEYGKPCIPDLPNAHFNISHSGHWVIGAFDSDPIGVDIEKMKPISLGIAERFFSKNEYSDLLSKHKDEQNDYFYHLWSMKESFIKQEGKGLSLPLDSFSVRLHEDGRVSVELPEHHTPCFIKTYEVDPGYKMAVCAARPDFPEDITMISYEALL

Potency, active:
O=C(CSc1ncnc2sc3c(c12)CCCCC3)NCc1ccco1 23.5 µM
O=C(CSc1nc2scc(-c3ccco3)c2c(=O)n1-c1ccccc1)NCC1CCCO1 (centres undefined) 3.32 µM
O=C(Nc1ccc(F)cc1)C1=CC(=O)N2CCN=C2S1 11.8 µM
Clc1ccccc1-c1nnc2n1N/C(=C/Cc1ccccc1)S2 2.96 µM
CCOC(=O)c1nc(NCc2ccccc2)sc1C 16.7 µM
Cc1ccnc(NC(=S)N2CCN(c3cccc(C(F)(F)F)c3)CC2)c1 14.8 µM
COC(=O)Nc1sc2c(c1C(N)=O)CCC(C)C2 (centres undefined) 26.4 µM
O=C(CSc1ccccc1)Nc1nnc(COc2ccc(Cl)cc2)s1 6.63 µM
CCOC(=O)c1c(-c2ccc(C)o2)csc1NC(=O)CSc1nnnn1-c1ccccc1 2.35 µM
CCC(C)(C)n1nnnc1C(c1ccc(O)c(OC)c1)N1CCc2ccccc2C1 (centres undefined) 21 µM
C(/Cc1ccccc1)=C1\Nn2c(Cn3cnc4ccccc43)nnc2S1 21 µM
CCc1c(C)sc(NC(=O)C2CCCCC2C(=O)O)c1C(N)=O (centres undefined) 2.35 µM
CCOC(=O)c1cc(-c2ccccc2)sc1NC(=O)c1ccc(OC)cc1 23.5 µM
O=C(Nc1nnc(COc2ccc(Cl)cc2)s1)c1ccco1 14.8 µM
S=C(Nc1ccccn1)c1ccccn1 26.4 µM
CN(C)c1ccc(C(=S)N2CCN(Cc3ccccc3)CC2)cc1 5.27 µM
Cc1ccc(C2=CSC(NC(=O)CSc3nncn3C)=NN2)cc1 21 µM
COC(=O)c1c(NC(=O)COC(=O)c2ccc(Cl)cc2[N+](=O)[O-])sc2c1CCCCC2 37.3 µM
CCOC(=O)c1c(-c2ccc(OC)cc2)csc1NC(=O)C1CCCO1 (centres undefined) 14.8 µM
COC(=O)c1sc(NC(=O)c2cc(-c3ccccc3)nc3ccccc23)c(C#N)c1C 5.91 µM
Cc1nc(SCC(=O)c2ccc(F)cc2)n[nH]1 83.5 µM
C(=C1\Nn2c(COc3ccccc3)nnc2S1)/c1ccccc1 5.27 µM
CCOC(=O)c1c(NC(=O)c2ccccc2Cl)sc2c1CCc1ccccc1-2 2.64 µM
CC(C)(C)Cc1nnc(NC(=O)CSc2ccccc2)s1 5.91 µM
FC(F)(F)C1CCCN(c2nsc3ccccc23)C1 (centres undefined) 2.35 µM
Nc1c(C(=O)Nc2ccccc2F)sc2nc(-c3ccco3)ccc12 10.5 µM
CCN1CCN(C(=S)c2ccc(O)cc2)CC1 2.35 µM
O=C(/C=C/c1ccccc1)Nc1cccc(S(=O)(=O)Nc2ccccc2F)c1 0.527 µM
CNC(=O)c1c(N)sc2c1CCCCC2 8.35 µM
COc1ccc(OC)c(Nc2nc(=O)c3cccnc3s2)c1 13.2 µM
O=C(CN1C(=O)CC(c2ccco2)Sc2ccccc21)Nc1ccccc1F (centres undefined) 26.4 µM
c1csc(-c2nn3c(C4COc5ccccc5O4)nnc3s2)c1 (centres undefined) 21 µM
CCOC(=O)c1c(C)[nH]c(C2=CSC(=NC3CC3)NN2)c1C 18.7 µM
O=C(Nc1nnc(COc2ccc(Cl)cc2)s1)c1cccs1 18.7 µM
